Bioassay records (PubChem)
Sampled rows, rich in hits. Any-hit rate of the full collection: about 2.3%.
Coupling enz = coupling enzyme interference in Giardia aldolase counter-screen; coupling enzyme system counterscreen, AmpLite Red fluorescence; activity change, negative = inhibition, % at 58.2 µM, hits read low; actives 0.67% (n = 290,000); AID 2472; in the data active means activity change below about -30%; further: on the % scale 0 is the no-effect control and ±100 the full control effect
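Fluorescence at 525 nm excitation and 598 nm emission measured inhibition of the coupled detection system without aldolase. Compounds (at 57.5 uM final) were preincubated 10 min at room temperature with coupling enzyme reagent before a 20 min substrate/AmpLite Red step.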
KDM4E inh = inhibitors of human JMJD2E histone demethylase; B2RXH2; JMJD2E catalytic domain, FDH-coupled NADH fluorescence (FDH is formaldehyde dehydrogenase); Potency, µM (top dose mostly 57.1 µM), without a hit: at the top dose activity change, negative = inhibition, most hits filed as inhibitors; actives 1.6% (n = 230,000); AID 2147; active means well fitted inhibition curve with a large enough effect, not every such curve was filed as active; inconclusive means small, poorly fitted or top-dose-only effect, or another doubt; inactive means no such curve, though single readings can be large or run the other way;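 further: potency means the concentration at half of the fitted maximal effect; 0% = wells with enzyme and -100% = buffer wells without enzyme; nearly all actives have a fitted effect of over 50% in size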
HTT aggregate = inhibitors of mutant huntingtin aggregate formation in PC12 cells; PC12 HttQ103-GFP aggregates, Acumen cytometry, 40 h; Potency, µM (doses to about 46.1 µM), for inactives: top-dose activity change, negative = inhibition, hits mostly inhibitors; actives 1.1% (n = 220,000); further: potency means the concentration at half of the fitted maximal effect; on the % scale 0 is the no-effect control and ±100 the full control effect; nearly all actives have a fitted effect of over 60% in size
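Using laser scanning cytometry, GFP-positive aggregates were counted after lysis of PC12 cells induced with 100 nM tebufenozide to express HTT exon 1 Q103–GFP. Compounds were tested in titration.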
VDR inh = blocks the human vitamin D receptor | Potency, µM, for inactives: max response, negative = inhibition, most hits filed as inhibitors | VDR-SRC2-3 peptide fluorescence polarization, 2 h | P11473 | actives 0.93% (n = 400,000); further: potency means the concentration at half of the fitted maximal effect; on the % scale 0 is the no-effect control and ±100 the full control effect
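Signal is fluorescence polarization, reporting how far test compounds block the interaction of VDR with the SRC2-3 coregulator peptide after a 2 h room-temperature incubation.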
HTT ATP protect = protects HTT-Q103 PC12 cells, measured by ATP. PC12 HTT-Q103 induced, cytoprotection, ATP luminescence, 40 h. Potency, µM (titrated, usually from 56.4 µM), without a hit: cytoprotection (ATP increase), most hits filed as activators. actives 0.14% (n = 230,000). AID 1471; further: potency means the concentration at half of the fitted maximal effect; % of control where 0% means no effect; nearly all actives have a fitted effect of over 45% in size
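Readout: ATPlite luminescence (ATP level). Model: stable PC12, inducible Htt exon1 Q103-GFP. Inducer: tebufenozide, 100 nM final. Compounds: dose series. No G418 in medium.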
GoLoco inh red = inhibitors of human Gai1-RGS12 GoLoco interaction (red fluorophore) | P63096 | Gai1:RGS12 GoLoco peptide FP, rhodamine, 10 min | Potency, µM (highest dose often 61.6 µM), without a hit: at the highest dose activity, negative = inhibition, usual class: inhibitors | actives 0.44% (n = 230,000); active means well fitted inhibition curve with a large enough effect, not every such curve was filed as active; inactive means no such curve, though single readings can be large or run the other way; further: potency means the concentration at half of the fitted maximal effect; on the % scale 0 is the no-effect control and ±100 the full control effect; nearly all actives have a fitted effect of over 30% in size
Target sequence (P63096 whole entry, looked up): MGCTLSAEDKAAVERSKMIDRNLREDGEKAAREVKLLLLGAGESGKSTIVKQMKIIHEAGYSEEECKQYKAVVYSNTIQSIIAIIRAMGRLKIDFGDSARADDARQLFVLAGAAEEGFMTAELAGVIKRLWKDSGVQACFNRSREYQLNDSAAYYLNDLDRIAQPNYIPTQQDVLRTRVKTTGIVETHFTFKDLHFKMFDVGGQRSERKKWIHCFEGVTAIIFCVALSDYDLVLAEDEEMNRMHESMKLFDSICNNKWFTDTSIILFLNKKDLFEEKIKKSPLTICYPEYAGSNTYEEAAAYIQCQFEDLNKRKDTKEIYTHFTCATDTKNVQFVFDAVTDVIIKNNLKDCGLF
VDR inh confirm = inhibits human vitamin D receptor, primary hit validation; VDR-coactivator inhibition assay, qHTS confirmation; Potency, µM, usual class: inhibitors; actives 89% (n = 840); shares compounds with VDR inh; further: potency means the concentration at half of the fitted maximal effect
VDR FP = VDR (human) coactivator binding inhibition, fluorescein polarization | actives 48% (n = 840) | shares compounds with VDR inh | VDR-coactivator binding, fluorescein fluorescence polarization | Potency, µM (top dose mostly 57.1 µM), for the others: at the top dose activity change, negative = inhibition, hits mostly inhibitors; further: potency means the concentration at half of the fitted maximal effect
VDR bla = confirmation of human vitamin D receptor inhibitors in reporter cells; shares compounds with VDR inh; VDR beta-lactamase reporter cells, FRET ratio; cells co-treated with VDR agonist LG190178; Potency, µM (doses to about 46.1 µM), without a hit: at the highest dose activity change, negative = inhibition, actives largely listed as inhibitors; actives 23% (n = 840); further: potency means the concentration at half of the fitted maximal effect; on the % scale 0 is the no-effect control and ±100 the full control effect
VDR viability = cytotoxic in counter-screen for VDR inhibitors | Potency, µM (series often up to 48.3 µM), for inactives: at the highest dose activity change, negative = cytotoxicity, actives largely listed as cytotoxic | shares compounds with VDR inh | AID 602204 | actives 18% (n = 840) | cytotoxicity counter-screen, cell viability, qHTS;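 further: potency means the concentration at half of the fitted maximal effect; plate controls were DMSO for no effect and high-concentration cycloheximide for full effect; nearly all actives have a fitted effect of over 75% in size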
Numbers without * were called inactive; ? = inconclusive; . = no result shown; [ ] = dose if it differs, or a comment. Unless noted, the call rests on the fitted dose curve; in most records, active means well fitted curve in the direction sought with a large enough effect; inconclusive means small, poorly fitted or top-dose-only effect, or another doubt; inactive means no such curve, though single readings can be large; an effect the other way counts as inactive or inconclusive.

SMILES | Coupling enz | KDM4E inh | HTT aggregate | VDR inh | HTT ATP protect | GoLoco inh red | VDR inh confirm | VDR FP | VDR bla | VDR viability
O=C(COc1ccccc1/C=C\c1[nH]c(=O)[nH]c(=O)c1[N+](=O)[O-])Nc1ccccc1 | 1 | -5% | 11% | 20µM* | ? | 5% | 4.2* | ? | 0% | ?
Cc1ccc(S(=O)(=O)Oc2ccc(/C=C3\C(=N)N4N=C(S(C)(=O)=O)SC4=NC3=O)cc2)cc1 | . | . | . | 50µM* | . | . | ? | 3.2µM* | 24% | ?
O=C(c1ccco1)N1CCC[C@@]2(CCN(c3ccccn3)C2)C1 | 1 | . | . | -15% | -18% | 3% | . | . | . | .
CCOC(=O)c1ccc(S(=O)(=O)Nc2cc(S(=O)(=O)N3CCOCC3)ccc2O)cc1 | . | . | . | 45µM* | . | . | 8.4* | ? | 0% | 3%
O=C(NC1CCCC1)c1ccc2nc(-c3ccco3)c(-c3ccco3)nc2c1 | -30* | -3% | -13% | ? | -10% | . | 10* | 3.2µM* | -1% | 12%
CCC1CCCCN1S(=O)(=O)c1ccc(NC(=O)c2nc(S(C)(=O)=O)ncc2Cl)cc1 (stereo unspecified) | 0 | . | . | 20µM* | . | . | 6* | 3.2µM* | 12µM* | 9.2µM*
CCCCc1oc2ccccc2c1C(=O)c1cc(I)c(N(CC)CCOCC)c(I)c1 | . | . | . | 3% | . | . | . | . | . | .
CC1=C(C#N)C(=O)NC(=O)/C1=C\c1ccc(-c2cc(C)c(C)cc2[N+](=O)[O-])o1 | 1 | 25µM* | 31% | 25µM* | . | 0% | 10* | 8.9µM* | -7% | 8%
O=C(O)CN1C(=O)/C(=C\c2cc(Br)ccc2OCc2ccc(Cl)cc2Cl)SC1=S | 16 | . | . | 45µM* | . | . | 17* | 18µM* | 12% | ?
CCCOc1ccc(C2C(=O)N(C3CCCCCC3)CC(=O)N2CCCOCC)cc1OC (stereo unspecified) | . | . | . | 8% | . | . | . | . | . | .
O=C1N/C(=N\N=C\c2cccs2)SC1Cc1ccc(Cl)cc1Cl (stereo unspecified) | 3 | -3% | -9% | -1% | -1%[10 µM] | 3% | . | . | . | .
O=C(O)Cn1c(O)c(C2=c3ccccc3=NC2=O)sc1=O | 2 | . | . | 10µM* | . | . | 13* | ? | 14% | 10%
Cc1nc2ccc(S(=O)(=O)CCC(=O)Nc3ccc(Cl)cc3)cc2s1 | . | . | . | -5% | . | . | . | . | . | .
Cc1nn2c(=O)cc(COC(=O)c3ccc(NC(=O)c4ccc(C(C)(C)C)cc4)cc3)nc2s1 | . | . | . | 1% | . | . | . | . | . | .
COc1ccc(C(=O)CCN2CCN(c3ccc(OC)cc3)CC2)cc1 | 4 | . | . | ? | . | . | . | . | . | .
NC(=O)COc1ccc(C(=O)/C=C2/C(=O)Nc3ccccc32)cc1 | -2 | . | . | ? | . | . | ? | ? | 24% | 19%
O=C(Nc1ccc(OC(F)F)cc1)c1nc(S(=O)(=O)Cc2ccccc2F)ncc1Cl | . | . | . | . | . | . | 6.3* | 4µM* | 16µM* | 17µM*
O=C(O)c1cccc(Nc2cc(Cl)c3nonc3c2[N+](=O)[O-])c1 | 2 | -12% | 12% | 13µM* | ? | -35% | 8.4* | 20µM* | 31% | -4%
